Results reported in PubChem BioAssay (NCATS).
Results filed as inconclusive are left out. Entries that show only a call come without a potency. Calls of active or inactive are those of the source. Calls come from the whole dose curve; as a rule, active = well fitted curve in the direction sought with a large enough effect; inconclusive = small, poorly fitted or top-dose-only effect, or another doubt; inactive = no such curve, though single readings can be large; an effect the other way counts as inactive or inconclusive.

Key:
[1] = target: Cellular tumor antigen p53 (Homo sapiens) (UniProt P04637); test: Primary qHTS for small molecule compounds that upregulate eGFP-tagged delta133p53alpha (in N-terminal) cells. (AID 2060322); settings: NCI-H358 eGFP-delta133p53alpha fluorescence, 24 h; activation: stronger effect = higher value; note: nearly all actives have a fitted effect of over 75% in size; note: potency is the fitted concentration of half-maximal effect;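 for activation: cells pre-induced with doxycycline then dosed without doxycycline; series mostly up to about 56 µM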
Outline: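 NCI-H358 cells pre-induced 24 h with 10 ng/ml doxycycline for eGFP-delta133p53alpha, plated dox-free and exposed 24 h at 37C to titrated compounds. Fixed, Hoechst-stained; gated GFP peak intensity by laser scanning cytometry, normalized to DMSO (0%) and 57.5 uM 5-azacytidine (100%).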

[2] = target: Aldehyde dehydrogenase, mitochondrial (Homo sapiens) (UniProt P05091); test: qHTS for Inhibitors of the Aldehyde Dehydrogenase Family (ALDH2) Primary screen (AID 2061308); note: nearly all actives have a fitted effect of over 55% in size
[3] = target: Retinaldehyde dehydrogenase 3 (Homo sapiens) (UniProt P47895); test: qHTS for Inhibitors of the Aldehyde Dehydrogenase Family (ALDH1A3) Primary screen (AID 2061315)

Sequence of Cellular tumor antigen p53 (Homo sapiens) (P04637 whole entry, looked up): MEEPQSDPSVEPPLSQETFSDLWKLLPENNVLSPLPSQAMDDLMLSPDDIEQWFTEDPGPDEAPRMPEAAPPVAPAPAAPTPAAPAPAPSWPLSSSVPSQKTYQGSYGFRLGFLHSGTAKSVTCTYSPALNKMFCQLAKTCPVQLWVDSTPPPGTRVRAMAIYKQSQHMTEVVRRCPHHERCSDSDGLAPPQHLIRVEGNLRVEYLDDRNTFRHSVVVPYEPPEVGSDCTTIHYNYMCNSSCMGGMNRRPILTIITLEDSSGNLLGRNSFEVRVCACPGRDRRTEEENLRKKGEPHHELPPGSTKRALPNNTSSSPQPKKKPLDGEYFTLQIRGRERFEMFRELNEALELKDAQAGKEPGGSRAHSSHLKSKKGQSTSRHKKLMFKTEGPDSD

**Q.** Which results are given for `COC(=O)C[C@H]1C(C)(C)[C@H](OC(=O)c2ccccc2)C2CC3=C4CC(=O)O[C@@H](c5ccoc5)[C@]4(C)CCC3[C@@]1(C)C2=O` (stereo not given in full)?
**A.** activation [1]: -5.34% (inactive); Potency [2]: inactive; Potency [3]: inactive

**Q.** `CO[C@@H]1CC[C@H](OC[C@]2(COC(=O)c3ccc(C)[nH]3)[C@H](OC(C)=O)CC[C@@]3(C)[C@@H]4CC=C(C)[C@@H](C5=C(O)C(=O)OC5O)[C@]4(C)CC[C@@H]32)O[C@H]1C` (stereo not given in full) was tested. Which activation [1] did it give?
**A.** Its activation is 0% (inactive).

**Q.** And the Potency [2]?
**A.** The Potency was “inactive”.

**Q.** What about the Potency [3] of the same compound?
**A.** The Potency was “inactive”.

**Q.** How did the activation [1] turn out when `CC/C=C\CC1C(CC(=O)O)CCC1OC1OC(CO)C(O)C(O)C1O` (stereo not given) was run?
**A.** The activation was 0% (inactive).

**Q.** And the Potency [2]?
**A.** Its Potency is “inactive”.

**Q.** And the Potency [3]?
**A.** Its Potency is “inactive”.

**Q.** Which activation [1] does the source give for `C=C(C(=O)O)[C@@H]1CC[C@@]2(C)CCC[C@@](C)(O)[C@@H]2C1` here?
**A.** The activation was 10.7% (inactive).

**Q.** And the Potency [2]?
**A.** Its Potency is “inactive”.

**Q.** And the Potency [3]?
**A.** The Potency was “inactive”.

**Q.** Which activation [1] does the source give for `COC(=O)c1ccc(N2CCN(C)CC2)c(NC(=O)c2cccc(OC)c2)c1` here?
**A.** The activation was 9% (inactive).

**Q.** What about the Potency [2] of the same compound?
**A.** Its Potency is “inactive”.

**Q.** What about the Potency [3] of the same compound?
**A.** Its Potency is “inactive”.

**Q.** With `C/C=C(/C)C(=O)OC1C=C2C3C(C)C(C)C(OC(=O)C(C)C(C)O)CC3(C)CCC2(C)C2(C)CC(OC(C)=O)C3C(C)(C)C(O)C(=O)CC3(C)C12` (stereo not given) as the compound, how does the activation [1] read?
**A.** Its activation is -17% (inactive).

**Q.** What about the Potency [2] of the same compound?
**A.** Its Potency is “inactive”.

**Q.** What about the Potency [3] of the same compound?
**A.** The Potency was “inactive”.

**Q.** `CN1CCN(Cc2ccc(-c3cnc4[nH]cc(-c5ccc6[nH]ccc6c5)c4c3)cc2)CC1` was tested. Which Potency [1] did it give?
**A.** The Potency was 23.9 µM (active).

**Q.** And the Potency [2]?
**A.** Its Potency is “inactive”.

**Q.** And the Potency [3]?
**A.** The Potency was “inactive”.

**Q.** `C/C=C(\C)C(=O)O[C@@H]1CC2[C@@H](CC=C3C[C@@H](O[C@H]4C[C@H](OC)[C@H](O[C@H]5C[C@H](OC)[C@H](O[C@H]6C[C@H](OC)[C@H](O[C@H]7C[C@@H](OC)[C@H](O[C@@H]8O[C@H](CO)[C@@H](O)[C@H](O)[C@H]8O)[C@@H](C)O7)[C@@H](C)O6)[C@@H](C)O5)[C@@H](C)O4)CC[C@@]32C)[C@@]2(O)CC[C@H](C(C)=O)[C@@]12C` (stereo not given in full) was tested. Which activation [1] did it give?
**A.** The activation was -9.92% (inactive).

**Q.** What about the activity change, negative = inhibition [2] of the same compound?
**A.** Its activity change, negative = inhibition is 15.2% [at 11.2 µM] (inactive).

**Q.** And the activity change, negative = inhibition [3]?
**A.** Its activity change, negative = inhibition is -14.5% [at 11.2 µM] (inactive).

**Q.** `C[C@@H]1CC2OC(=O)C3=C2C(CCC3O)[C@@]12C[C@@H](c1ccoc1)OC2=O` (stereo not given in full) was tested. Which activation [1] did it give?
**A.** Its activation is -8.4% (inactive).

**Q.** What about the Potency [2] of the same compound?
**A.** Its Potency is “inactive”.

**Q.** What about the Potency [3] of the same compound?
**A.** Its Potency is “inactive”.

**Q.** What does the source list for `O=C(c1ccc2nccnc2c1)N1CCCCC1`?
**A.** activation [1]: -11% (inactive); Potency [2]: inactive; Potency [3]: inactive

**Q.** For `O=S(=O)(O)c1ccc(Nc2ncnc3c2ncn3[C@@H]2O[C@H](CO)[C@@H](O)[C@H]2O)cc1`, which activation [1] is on record?
**A.** The activation was -3% (inactive).

**Q.** What about the Potency [2] of the same compound?
**A.** Its Potency is “inactive”.

**Q.** What about the Potency [3] of the same compound?
**A.** The Potency was “inactive”.

**Q.** `CC1=CC2/C=C(\C)CC[C@@H](O)[C@@H](O)[C@@H]3O[C@@H]3C(=O)[C@]23C(=O)N[C@@H](CC(C)C)[C@@H]3[C@@H]1C` (stereo not given in full) was tested. Which activation [1] did it give?
**A.** Its activation is 0% (inactive).

**Q.** And the Potency [2]?
**A.** Its Potency is “inactive”.

**Q.** What about the Potency [3] of the same compound?
**A.** The Potency was “inactive”.

**Q.** With `CC(C)CC[C@@H](O)[C@](C)(O)[C@H]1CC[C@@]2(O)C3=CC(=O)[C@@H]4C[C@@H](O)[C@@H](O)C[C@]4(C)[C@H]3CC[C@]12C` as the compound, how does the activation [1] read?
**A.** Its activation is -7% (inactive).

**Q.** And the Potency [2]?
**A.** The Potency was “inactive”.

**Q.** And the Potency [3]?
**A.** Its Potency is “inactive”.

**Q.** How did the activation [1] turn out when `COc1cc2nc(=NC(=O)c3cccnc3)n3c(c2cc1OC)NCC3` was run?
**A.** Its activation is 3.34% (inactive).

**Q.** And the Potency [2]?
**A.** The Potency was “inactive”.

**Q.** And the Potency [3]?
**A.** The Potency was “inactive”.

**Q.** `CCOC(=O)CCNc1cc(N2CCc3ccccc3CC2)nc(-c2cccnc2)n1` was tested. Which activation [1] did it give?
**A.** Its activation is 7% (inactive).

**Q.** And the Potency [2]?
**A.** Its Potency is “inactive”.

**Q.** What about the Potency [3] of the same compound?
**A.** Its Potency is “inactive”.

**Q.** Which activation [1] does the source give for `CC(=O)O[C@@H]1[C@H](O[C@@H]2O[C@@H](CO)[C@H](O)[C@H]2O)[C@@H](O[C@@H]2O[C@@H](C)[C@H](O[C@@H]3OC[C@@H](O)[C@H](O)[C@H]3O)[C@@H](O)[C@H]2O)[C@H](OC(=O)[C@]23CCC(C)(C)C[C@H]2C2=CCC4[C@@]5(C)CC[C@H](O[C@@H]6O[C@H](C(=O)O)[C@@H](O)[C@H](O)[C@H]6O[C@@H]6O[C@H](CO)[C@H](O)[C@H](O)[C@H]6O)[C@@](C)(C=O)C5CC[C@@]4(C)[C@]2(C)CC3)O[C@@H]1C` (stereo not given in full) here?
**A.** Its activation is -13.7% (inactive).

**Q.** And the activity change, negative = inhibition [2]?
**A.** The activity change, negative = inhibition was 4.21% [at 11.2 µM] (inactive).

**Q.** And the activity change, negative = inhibition [3]?
**A.** The activity change, negative = inhibition was 3.44% [at 11.2 µM] (inactive).

**Q.** `O[C@@](Cc1ncc(CC2(C(F)(F)F)CC2)[nH]1)(c1ccc(-n2cccn2)cc1)C(F)(F)F` was tested. Which activation [1] did it give?
**A.** The activation was -3% (inactive).

**Q.** And the Potency [2]?
**A.** The Potency was “inactive”.

**Q.** And the Potency [3]?
**A.** Its Potency is “inactive”.

**Q.** Which activation [1] does the source give for `OC[C@H]1O[C@@H](Oc2ccc3c(c2)OC[C@H]2c4cc5c(cc4O[C@@H]32)OCO5)[C@H](O)[C@@H](O)[C@@H]1O` here?
**A.** The activation was -13.7% (inactive).

**Q.** And the Potency [2]?
**A.** Its Potency is “inactive”.

**Q.** And the Potency [3]?
**A.** Its Potency is “inactive”.

**Q.** For `CCN(Cc1cccnc1)C(=O)CN(c1ccc(OC)nc1)S(=O)(=O)c1ccccc1C`, which activation [1] is on record?
**A.** Its activation is -3% (inactive).

**Q.** And the Potency [2]?
**A.** The Potency was “inactive”.

**Q.** And the Potency [3]?
**A.** Its Potency is “inactive”.

**Q.** With `CC1(C)O[C@H]2CC(=O)OC[C@@]23C1=C(O)C(=O)[C@]1(C)C3CC[C@@]2(C)[C@H](c3ccoc3)OC(=O)[C@H]3O[C@]321` (stereo not given in full) as the compound, how does the activation [1] read?
**A.** The activation was -13% (inactive).

**Q.** And the Potency [2]?
**A.** Its Potency is “inactive”.

**Q.** What about the Potency [3] of the same compound?
**A.** Its Potency is “inactive”.
